Bioassay records deposited in PubChem by National Center for Advancing Translational Sciences (NCATS).
Shiga toxin inh – Shiga toxin inhibition; 290,000 compounds, 9.2% hits; AID 2315; Vero cells, Shiga toxin protein synthesis inhibition reporter; inhibition, % at 38.7 µM; in the data active = inhibition mostly above about 28%, no sharp cut-off; inactive = mostly below about 43%; also: 0% is about no effect
NS1 function inh – influenza NS1 inhibition | Potency, µM (highest dose often 46.1 µM), for the others: at the highest dose activity, positive = more growth | 270,000 compounds, 0.4% hits | AID 2326; calls by dose curve; also: potency is read from the fitted curve at half-maximal effect; actives are rising curves; nearly all actives have a fitted effect of over 50% in size
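Growth recovery, yeast-based: influenza A NS1 expressed in S. cerevisiae causes slow growth, and suppressors are detected by OD600. The parent strain without NS1 is used as positive control.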
CHX counter – counter-screen for Shiga toxin inhibitors: cycloheximide protein synthesis inhibition. cell reporter, cycloheximide protein synthesis inhibition counterscreen. max response, %. 300,000 compounds, 12% hits. AID 2314; in the data active = max response mostly above about 13%, no sharp cut-off; inactive = mostly below about 14%; also: read at 38.3 µM for the half of the compounds with a filed dose; 0% is about no effect
SARS PLpro yeast – SARS-CoV PLP inhibition in yeast; Potency, µM (highest dose often 32.9 µM), inactives show at the highest dose activity, positive = growth rescue, hits mostly activators; S. cerevisiae expressing SARS-CoV PLpro, growth rescue; 330,000 compounds, 0.19% hits; calls by dose curve; also: potency is read from the fitted curve at half-maximal effect; 0% is about no effect; nearly all actives have a fitted effect of over 55% in size
Pf growth 96h – inhibits malaria parasite growth, 96 h | P. falciparum luciferase reporter growth, 96 h | Potency, µM (top dose mostly 28.7 µM), inactives show top-dose activity change, negative = inhibition, usual class: inhibitors | 320,000 compounds, 6.9% hits | AID 504834; also: potency is read from the fitted curve at half-maximal effect; % is scaled to controls: 0 for no effect and ±100 for the full control effect
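Compounds incubated with erythrocytes infected by luciferase-expressing P. falciparum (2% hematocrit, 0.05% parasitemia final) for 96 hours, 37 C in 5% CO2. Growth inhibition scored as decreased luciferase luminescence.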
Pf growth 48h – inhibits P. falciparum growth in the first generation, 48 h | P. falciparum luciferase growth in erythrocytes, 48 h | Potency, µM (top dose mostly 28.7 µM), without a hit: top-dose activity change, negative = inhibition, most hits filed as inhibitors | 310,000 compounds, 5.9% hits | AID 504832; also: potency is read from the fitted curve at half-maximal effect; % is scaled to controls: 0 for no effect and ±100 for the full control effect
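First compound was added to culture medium, then infected red cells at 0.1% parasitemia and 2% hematocrit (final). After incubation at 37 C under 5% CO2, luciferase detection reagent was dispensed and light output recorded.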
Numbers without * were called inactive; i = inactive; ? = inconclusive; . = no result given; [ ] = another dose, or the depositor's remark. A selection: hits, their analogues and other compounds. The true share with any hit is near 21%. Unless noted, calls follow the shape of the dose curve; as a rule, active = well fitted inhibition curve with a large enough effect; inconclusive = small, poorly fitted or top-dose-only effect, or another doubt; inactive = no such curve, though single readings can be large or run the other way.

SMILES | Shiga toxin inh | NS1 function inh | CHX counter | SARS PLpro yeast | Pf growth 96h | Pf growth 48h
COc1ccc(/C=N/Nc2nnc(Cc3ccccc3)c(=O)[nH]2)cc1 | -13 | 0% | -2 | -1% | 37% | 44%
CC(/C=N/Nc1nnc(C)c(=O)[nH]1)=C\c1ccccc1 | 81* | 27% | 26* | -15% | 117% | 4%
O=c1c2ccccc2c(-c2ccccc2)nn1Cc1ccc(Cl)cc1 | -6 | -17% | -1 | 9% | 69% | ?
COc1ccc(NC(=O)C(Sc2nnc(-c3ccncc3)n2-c2ccccc2C)c2ccccc2)cc1Cl (configuration not stated) | 19 | 28% | 14 | -9% | ? | 8.3µM*
Cc1cc(Cl)ccc1NC(=O)CN1CCCC1 | -4 | 6% | 3 | 4% | -29% | -8%
CCN(CC)S(=O)(=O)c1cccc(-c2nnc(SCCOc3ccc(Cl)cc3)o2)c1 | 4 | 5% | -4 | -7% | 10µM* | -24%
COc1ccc(S(=O)(=O)N2CCN(C)CC2)cc1NC(=O)c1ccccc1F | 10 | 7% | -3 | 13% | -9% | 14%
COc1ccccc1C(=O)NCC(=O)N/N=C/c1cc(Br)ccc1OC(=O)/C=C\c1ccco1 | 33 | 7% | -4 | -8% | ? | 38%
CCCc1cc(=O)oc2cc(C)cc(OCC(=O)N[C@@H](CSCc3ccccc3)C(=O)O)c12 | -5 | ? | -4 | 1% | -14% | ?
COc1cc(NC(=O)c2cc([N+](=O)[O-])ccc2N2CCOCC2)ccc1NC(=O)c1ccco1 | -5 | 5% | -1 | 14% | ? | ?
O=C(NC1(C(F)(F)F)N=C2SCCN2C1=O)c1cccnc1 (configuration not stated) | 13 | 21% | -1 | -12% | ? | 7%
COc1ccccc1Nc1nc(-c2sc(NC(=O)c3ccc([N+](=O)[O-])cc3)nc2C)cs1 | 18 | 18% | 5 | 9% | ? | ?
CCC(=O)NC(NC(=S)Nc1c(C)n(C)n(-c2ccccc2)c1=O)C(Cl)(Cl)Cl (configuration not stated) | 12 | -1% | -1 | 0% | ? | -16%
COc1ccc(C2C3C=CCCC3(C)C(=O)N2Cc2ccccc2)cc1Cl (configuration not stated) | -4 | . | 0 | . | . | .
CCOc1ccc(OCC)c(-c2c(=O)n(OCc3ccc(C(C)(C)C)cc3)c3ccccc3[n+]2[O-])c1 | 12 | 5% | 2 | 1% | 12µM* | ?
O=C1/C(=C/c2cccnc2)CC/C1=C\c1cccnc1 | 34 | . | 63* | 0% | ? | ?
COc1ccc(C(c2c(NC(=O)c3ccco3)sc(C)c2C)N2CCOCC2)cc1OC (configuration not stated) | . | . | . | -3% | 4.7µM* | 2.6µM*
CC1CCCN(C(=O)C(=O)Nc2ccc3nc4n(c(=O)c3c2)CCCCC4)C1 (configuration not stated) | -2 | -5% | 2 | 3% | 13% | ?
O=C(CNC(=O)c1cccs1)N/N=C/c1c(F)cccc1Cl | 37* | -3% | 16* | 21% | 3% | 54%
CSc1ccccc1OCc1cc(C(=O)N2CCCC(C)C2)no1 (configuration not stated) | 89* | -24% | 27* | 7% | 0% | 61%
Cc1cccc(NC2CCCCC2NS(=O)(=O)c2ccccc2)c1 (configuration not stated) | 7 | -11% | 5 | 7% | ? | ?
COc1cccc(OC)c1-c1nn2c(-c3cc(-c4ccccc4)n[nH]3)nnc2s1 | -4 | 6% | -1 | -6% | -21% | 2.1µM*
C(=C1/CCCC2=C1Nc1ncnn1C2c1ccccc1)/c1ccccc1 (configuration not stated) | -15 | ? | -3 | ? | -9% | 12µM*
O=C1Nc2ccccc2CCC1Sc1nnc(-c2ccc(Cl)cc2)s1 (configuration not stated) | -4 | 6% | -2 | 0% | ? | 13µM*
Cc1cc(C)cc(CC2CC(=O)N(c3nc(C)cc(C)n3)C2=O)c1 (configuration not stated) | 51* | -15% | 27* | -1% | -1% | 21%
SMILES | Shiga toxin inh | NS1 function inh | CHX counter | SARS PLpro yeast | Pf growth 96h | Pf growth 48h
Cc1nn(C(C)C(=O)N2CCc3ccccc32)c(C)c1[N+](=O)[O-] (configuration not stated) | -22 | 1% | -3 | ? | 5.2µM* | ?
Cc1ccc(NC(=O)C(C)N2C(=O)c3ccccc3S2(=O)=O)cc1Cl (configuration not stated) | . | . | . | -12% | 7% | 3%
CCCCc1cc(=O)oc2cc(C)cc(OCC(=O)NCc3cccnc3)c12 | -3 | -17% | -3 | 1% | 9.3µM* | 10µM*
COc1ccc(C(=O)C[n+]2ccc(N(C)C)cc2)cc1 | 11 | -2% | 2 | 0% | ? | 1.2µM*
CCCCC1C(C#N)=C(C)NC2=C1C(=O)CC(C)(C)C2 (configuration not stated) | -21 | 3% | -5 | -5% | . | -19%
Nc1cc(N)nc(SCC(=O)Nc2ccc3c(c2)OCO3)n1 | -1 | 14% | 6 | 15% | -6% | 4%
COc1ccc(CSc2ncnc3sccc23)cc1F | 55* | . | 12 | -3% | 5% | 2%
CN1CCN(C(=S)Nc2ccc(Cl)cc2Cl)CC1 | 12 | 2% | 16* | 2%[6.58 µM] | 22% | .
Cc1cccc2sc(NC(=O)c3ccc(Cl)s3)nc12 | -2 | 2% | 16 | 1% | 13µM* | .
O=C(COc1ccc(Cl)cc1Cl)OCn1nnc2ccccc2c1=O | -14 | 2% | 2 | -5% | 24% | .
c1coc(CNc2nc(-c3cccs3)cs2)c1 | 90* | . | 33* | -5% | 4% | ?
CCOC(=O)N1CCN(Cc2nc3cc(NC(=O)c4cccs4)ccc3n2CC)CC1 | 7 | -12% | 25* | -1% | 113% | 2.9µM*
Cc1cc2c(C)cc(=O)[nH]c2cc1NC(=O)CCl | -6 | 6% | -1 | 0% | 8.3µM* | ?
CCc1ccc(OCC(=O)NC(NC(=S)Nc2ccccc2)C(Cl)(Cl)Cl)cc1 (configuration not stated) | -12 | 3% | -1 | -9% | 0% | 13µM*
CCN(c1ccccc1)S(=O)(=O)c1cc(C(=O)Oc2ccc3c(C)cc(=O)oc3c2)ccc1C | -5 | 1% | -2 | -12% | -7% | -6%
NC(N)=N/N=C/c1ccccc1 | -13 | 3% | -2 | -4% | -47% | .
Cn1ccnc1SCC(=O)c1ccc(OC(F)F)cc1 | 78* | 1% | 33* | 6% | 99% | 118%
CC1(C)CC(=O)c2sc(NC(=O)c3ccccc3)nc2C1 | 75* | -2% | 33* | 1% | -4% | 11%
CC1=CC(C)C2COC(c3ccc[n+](C)c3)C1C2C (configuration not stated) | -6 | 6% | 1 | -12% | ? | 15µM*
O=C(COc1ccccc1)OCc1csc(Nc2ccccc2)n1 | 6 | -41% | 2 | -34% | 42% | -2%
COc1ccc(-n2ccnc2SCC(=O)Nc2ccc(OC)cc2OC)cc1 | -16 | -118% | -5 | 2% | 33% | 4%
O=C(CSc1nc2ccccc2s1)Nc1ccc(N2CCOCC2)c(Cl)c1 | 12 | 9% | 1 | -27% | ? | 17%
O=C1N(c2ccc(Cl)cc2)C(c2cccnc2)N2CCCN12 (configuration not stated) | 108* | . | 26 | -13% | ? | 9%
O=C(NCCCn1ccnc1)c1cc(C(=O)C2CC2)c[nH]1 | 8 | 1% | -1 | 0% | 33% | 7%
CCCc1cc(=O)oc2cc(C)cc(OC(C)C(=O)NCC3CCC(C(=O)O)CC3)c12 (configuration not stated) | -1 | 4% | -1 | 4% | ? | 0%
